For 68 compounds, Potency results are on record in PubChem BioAssay AID2147 (National Center for Advancing Translational Sciences (NCATS), 2009).

The campaign covered roughly 230,000 compounds. About 3,600 (1.6%) were called active. Where a call stands in place of a potency, no number is given. About 15% were inconclusive and are not listed. The call rests on the fitted dose curve; in most records, active means well fitted inhibition curve with a large enough effect (not every such curve was filed as active); inconclusive means small, poorly fitted or top-dose-only effect, or another doubt; inactive means no such curve, though single readings can be large or run the other way. For the sample, actives were picked, then their nearest neighbours and some compounds at random.
Further: nearly all actives have a fitted effect of over 50% in size.
Potency means the concentration at half of the fitted maximal effect.

Chain of Lysine-specific demethylase 4E (Homo sapiens) (B2RXH2 1-337 limits assumed): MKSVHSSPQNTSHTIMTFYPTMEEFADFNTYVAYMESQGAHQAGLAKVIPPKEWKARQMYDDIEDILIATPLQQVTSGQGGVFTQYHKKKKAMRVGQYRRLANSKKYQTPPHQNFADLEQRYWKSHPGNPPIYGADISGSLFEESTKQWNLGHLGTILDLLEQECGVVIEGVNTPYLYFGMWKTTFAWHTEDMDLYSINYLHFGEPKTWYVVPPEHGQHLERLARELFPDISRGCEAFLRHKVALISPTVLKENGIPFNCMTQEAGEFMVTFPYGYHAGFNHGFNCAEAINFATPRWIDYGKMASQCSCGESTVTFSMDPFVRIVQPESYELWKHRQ

For the test, the target named is Lysine-specific demethylase 4E (Homo sapiens) (UniProt B2RXH2). As to the kind of experiment: qHTS Assay for Inhibitors of Human Jumonji Domain Containing 2E (JMJD2E). The following applies: JMJD2E catalytic domain, FDH-coupled NADH fluorescence (FDH is formaldehyde dehydrogenase); series mostly up to 57.1 µM. The text has this:
Assay Provider: Structural Genomics Consortium [SGC] Screening Center PI: Austin, C.P. Screening Center: NIH Chemical Genomics Center [NCGC] The fine interplay among methylation states of several lysine residues on the tails of histone proteins is a major determinant of the transcriptional state of the associated DNA coding regions and is commonly referred to as the histone code. Histone lysine demethylases catalyze the removal of methyl groups from methylated lysine sidechains on histones H3 and H4, thus antagonizing the reactions catalyzed by histone lysine methyltransferases. […] In search for novel inhibitors of JMJD2E demethylase, a member of the largest set of histone demethylases belonging to the Fe(II) and 2-oxoglutarate oxygenase (2OG) superfamily, we performed a quantitative high-throughput screen (Inglese 2006) by using an assay which utilizes a trimethylated peptide substrate corresponding to a fragment of histone H3 (sequence ARKme3STGGK) with detection of the formaldehyde co-product in real time by a formaldehyde dehydrogenase (FDH) coupled reaction. FDH catalyzes oxidation of formaldehyde to formic acid with the concomitant reduction of the non-fluorescent beta-nicotinamide adenine dinucleotide hydrate (NAD+) cofactor to the fluorescent NADH co-product. References: Inglese, J., Auld, D., Jadhav, A., Johnson, R., Simeonov, A., Yasgar, A., Zheng, W. and Austin, C. Proc Natl Acad Sci USA 2006, 103, 11473-11478. N. R. Rose, S. S. Ng, J. Mecinovic, B. M. Lienard, S. H. Bello, Z. Sun, M. A. McDonough, U. Oppermann and C. J. Schofield, J Med Chem, 2008, 51, 7053-7056. Sakurai, M., Rose, N., Schultz, L., Quinn, A., Jadhav, A., Ng, S., Oppermann, U., Schofield, C.J. and Simeonov, A. Mol BioSystems 2009, in press. S. Michael, D. Auld, C. Klumpp, A. Jadhav, W. Zheng, N. Thorne, C. Austin, J. Inglese and A. Simeonov, Assay Drug Dev Technol, 2008, 6, 637-657.
Reagents and Controls: Ferrous ammonium sulfate, (+)-sodium L-ascorbate, beta-nicotinamide adenine dinucleotide hydrate (NAD+), Tween-20, formaldehyde dehydrogenase from P. putida (FDH), and disodium 2-oxoglutarate were from Sigma (St. Louis, MO). Black solid-bottom 384-well or 1,536-well assay plates were from Greiner Bio-One (Monroe, NC). Enzyme was supplied by Prof. Udo Oppermann, SGC-Oxford. The catalytic domain of human JMJD2E (residues 1-337) was produced as an N-terminally His6-tagged protein in E. coli, and purified by Ni-affinity chromatography and size-exclusion chromatography, and stored in HEPES 50 mM/ NaCl 500 mM pH 7.5, as reported in Rose 2008. The trimethylated histone peptide substrate ARK(me3)STGGK was synthesized and HPLC-purified by the Tufts University Core Facility (Boston, MA). Substrate solution (Sakurai 2009) contained 50 uM ARK(me3)STGGK, 0.00025 U/uL FDH, 50 uM 2-oxoglutarate, 250 uM NAD+, 1 mM ascorbate, and 10 uM ferrous ammonium sulfate. Controls and plate map: Buffer (150 mM HEPES pH 7.5 containing 0.01% Tween-20) in columns 3 and 4 as negative control (no enzyme) and 100 nM JMJD2E final concentration in columns 1,2, and 5-48. Assay Steps: Enzyme and buffer solutions (3 uL) were dispensed into a 1,536-well Greiner black solid-bottom assay plate. The library compounds (23 nL) were transferred using a Kalypsys pintool equipped with 1,536-pin array. The plate was incubated at room temperature (15 min), and then a 1 uL aliquot of substrate solution was added to initiate the reaction. The plate was transferred to ViewLux imager where an initial reading using standard UV optics (Ex 340 nm, Em 450 nm) was obtained. The plate was then removed from the reader, incubated for 30 minutes at room temperature, and returned to the reader for a second fluorescence reading. A fully automated robotic screening system (Kalypsys Inc, San diego, CA) was used to perform the above steps as described previously (Michael 2008). […]
On the technique in general: qHTS replaces the single test concentration by a dilution series.
As to `Nc1nonc1-n1nnc(C(=O)N/N=C/c2cc(Br)ccc2O)c1CSC1=NCCS1`, the Potency is 20 µM (active). For the compound `COc1ccccc1C(=O)CSc1cccc[n+]1[O-]`, the Potency result was “inactive”. `Oc1[nH]c2ccc(Br)cc2c1N=Nc1nn[nH]n1`: the Potency entry was “inactive”.

As for `CCOC(=O)c1ccc(N2C(=O)CC(Sc3nc(O)c(CC)c(=O)[nH]3)C2=O)cc1` (stereo not drawn), the Potency entry is “inactive”.

On to `O=c1c2ccccc2nc(N/N=C/c2ccccc2)n1O`, for which the Potency result was “inactive”. The value for `O=C(CSc1nnnn1-c1ccc(O)cc1)c1ccc(F)cc1` was “inactive”; that for `O=C(Nc1cc(N2CCOCC2)ncn1)NC1(C(F)(F)F)Oc2ccc(Cl)cc2O1` (stereo not drawn) was 14.1 µM (active); that for `CCC1C(C#N)=C(SC)NC2=C1C(=O)CC(C)(C)C2` (stereo not drawn) was “inactive”. As for `O=C1CC(N2CCN(c3ccc(F)cc3)CC2)C(=O)N1c1ccccc1` (stereo not drawn), the Potency result is “inactive”. The value for `O=C(COC(=O)c1c2c(nc3ccccc13)/C(=C\c1cccs1)CCC2)Nc1ccccc1Cl` was “inactive”.

Turning to `Oc1cccc(C2c3[nH]c4ccccc4c3CCN2Cc2cnn(-c3ccccc3)c2)c1` (stereo not drawn), the Potency result is “inactive”.

With `O=C(Nc1n[nH]c(C(F)(F)F)n1)c1cccs1`, the Potency result is “inactive”. The value for `CC(C)NC[C@H](O)c1ccc2ccccc2c1` was “inactive”; that for `OCCC1CN(Cc2cnc(-c3ccccc3)s2)CCN1CCc1ccccc1` (stereo not drawn) was “inactive”. The result for `CCOC(=O)c1c(CC(C)C)csc1/N=C/C1=C(O)CCCC1=O` reads “inactive”. The result for `Cc1cccc(-[n+]2c(-c3cccc(Br)c3)[nH]c3nc4ccccc4nc32)c1` reads 25.1 µM (active); that for `Cc1cc(C)n(CC(C)NCc2c(C(=O)N3CCOCC3)nc3c(C)cccn23)n1` (stereo not drawn), “inactive”; that for `Cc1nc(N)sc1N=Nc1c(C)n(C)n(-c2ccccc2)c1=O`, “inactive”. `c1ccc(CSc2nnc(-c3ccco3)c(-c3ccco3)n2)cc1`: the Potency is 7.94 µM (active). The result for `CCCCc1nc2ccccc2c(=O)n1NC(=O)c1c(O)c2cccc3c2n(c1=O)CC3` reads “inactive”. Take `COc1ccc(N2C(=O)CC(Sc3n[nH]c(-c4ccc(C)cc4)n3)C2=O)cc1` (stereo not drawn): the Potency entry was “inactive”.

Take `CCN(CC)CCNC(=O)c1sc2ncn(CC(=O)Nc3ccc(C)c(Cl)c3)c(=O)c2c1C`: the Potency entry was “inactive”. In the case of `CCOC(=O)c1cn[nH]c1NC(=S)Nc1ccccc1`, the Potency result is “inactive”. The value for `CCCn1nc(C(=O)N2CCCc3ccccc32)c2ccccc2c1=O` was “inactive”; that for `COc1ccccc1P(=O)(c1ccccc1)c1ccccc1NC(C)=O` (stereo not drawn) was “inactive”; that for `CN(C)S(=O)(=O)c1cccc(C(=O)Nc2cccnc2)c1` was “inactive”.

Turning to `Cc1ccc(SCc2c(C(=O)N/N=C/C3CC=CCC3)nnn2-c2nonc2N)cc1` (stereo not drawn), the Potency result is “inactive”.

Consider `NC(=O)C1=C[C@@H](c2csc3ccccc23)C[C@@H](OCc2ccc(CO)cc2)O1`, for which the Potency is 22.4 µM (active). The value for `CCc1nc(C)cn1S(=O)(=O)c1cc([N+](=O)[O-])ccc1Cl` was “inactive”; that for `Cc1ccc(C(=O)NCCNC(=O)c2ccccc2)cc1` was “inactive”. The result for `Cc1ccc(S(=O)(=O)N(C)C)cc1NC(=O)c1n[nH]c(=O)c2ccccc12` reads “inactive”; that for `O=C(NCc1ccccc1)c1ccc(S(=O)(=O)Nc2cccc(C(F)(F)F)c2)cc1`, “inactive”. `COc1ccc(COCC(O)CN2CCC(C(N)=O)CC2)cc1` (stereo not drawn): the Potency result was “inactive”. With `CCCCCCCCCCCCC(NC(C)=O)(C(=O)OCC)C(=O)OCC`, the Potency entry is “inactive”. The result for `Oc1cc2c(cc1O)CN(C(=S)NCCc1ccc(Cl)cc1)CCC2` reads 28.2 µM (active); that for `O=C(O)c1ccc(NC(=O)c2cn(-c3ccccc3)nc2-c2ccc(Cl)cc2)cc1`, “inactive”; that for `Cc1ccc(C(=O)NC(=S)NCCN2CCOCC2)cc1`, “inactive”.

As to `CC(C)N1CCC(=NNc2ccc([N+](=O)[O-])cc2S(=O)(=O)N2CCOCC2)CC1`, the Potency result was “inactive”. The result for `CC1=NCCN1S(=O)(=O)c1cccc([N+](=O)[O-])c1` reads “inactive”. The value for `Cn1nc(C(F)(F)F)cc1C(=O)O` was “inactive”; that for `CCC(C)(C)NC(=O)C1c2ccccc2Oc2ccccc21` was “inactive”. The result for `O=C(O)Cc1csc(-c2cccc(Oc3ccccc3)c2)n1` reads “inactive”; that for `O/N=C1\CC2(Cc3nonc31)OCCO2`, “inactive”.

Take `Cc1cc(C)cc(C(=O)NC2C(=O)N3C(C(=O)O)=C(CSc4nnc(C)s4)CSC23)c1` (stereo not drawn): the Potency result was “inactive”. On to `Cc1ccc(C(C[N+](=O)[O-])c2c(C)cc3ccccn23)cc1` (stereo not drawn), for which the Potency is 25.1 µM (active). In the case of `NCCCCCC(=O)N/N=C/c1ccc2nccnc2c1`, the Potency entry is “inactive”. The value for `CCCCCc1nnc(NC(=O)c2ccc(=O)n(C)n2)s1` was “inactive”; that for `COc1ccc(N(C(=O)c2cccnc2)S(=O)(=O)c2ccc3c(c2)n(C)c(=O)n3C)cc1` was “inactive”; that for `COc1c(O)cc2oc(-c3ccc(O)c(O)c3)cc(=O)c2c1O` was 10 µM (active). The value for `O=C(Cn1nnc(N2CCCCC2)n1)c1ccc(Cl)c(Cl)c1` was “inactive”; that for `c1ccc(-c2nnc(N3CCOCC3)c3ccccc23)cc1` was “inactive”.

Consider `CCN(CC)c1ccc(/C=N/Nc2nc(C)cc(C)n2)c(O)c1`, for which the Potency entry was “inactive”. The result for `Cn1c(CO)cnc1SCc1ccccc1` reads “inactive”; that for `Cc1ccnc(-n2sc3ccccc3c2=O)n1`, 12.6 µM (active). The value for `CCCN1C(=O)C(Cc2nc3ccccc3c(=O)n2-c2ccccc2)c2cc(C)ccc21` (stereo not drawn) was “inactive”; that for `O=C(c1cccnc1)N(c1cc2sc(=O)oc2c2ccccc12)S(=O)(=O)c1ccccc1` was 14.1 µM (active). The result for `O=C(Nc1cn(-c2ccccc2)nc1-c1ccccc1)c1ccccc1` reads “inactive”; that for `O=C(CSc1ncn[nH]1)Nc1nc(-c2cccc([N+](=O)[O-])c2)cs1`, “inactive”; that for `Nc1ccc(N=Nc2ccccc2Cl)c(N)n1`, “inactive”.

`COc1ccc(-c2csc(Nc3ccc(O)cc3)n2)cc1`: the Potency entry was “inactive”. The result for `O=c1oc2c(CN3CCCCC3)c(O)ccc2c2c1CCCCC2` reads 3.16 µM (active). The value for `O=S(=O)(NCCc1csc(-c2ccccc2)n1)c1cccnc1` was “inactive”. The result for `Cc1ccc(C(=O)NCC(=O)OCC(=O)Nc2cccc(S(=O)(=O)N3CCCC3)c2)cc1C` reads “inactive”; that for `CCN1/C(=C\c2ccc3ccccc3[n+]2CC)Sc2cc(C)ccc21`, 1.41 µM (active); that for `O=c1[nH]c2cccnc2n1-c1ccc([N+](=O)[O-])cc1`, “inactive”. Regarding `ON=C1/C(=N\O)CC2(C/C1=N/O)OCCO2`, the Potency was 7.08 µM (active). The result for `Oc1ccc(N2CCN(C(=S)NCc3ccccc3)CC2)cc1` reads “inactive”; that for `O=C(O)CC/C(=N\NC(=O)c1ccc(F)cc1)c1ccc(Br)cc1`, “inactive”.
